Assay results reported in PubChem BioAssay (NCATS).
Inconclusive results are not listed. Values without a mark were called inactive. The source made the active and inactive calls. Calls come from the whole dose curve; as a rule, active = well fitted inhibition curve with a large enough effect; inconclusive = small, poorly fitted or top-dose-only effect; inactive = flat fitted curve, though single readings scatter. Where a SMILES comes first, the peptide text is derived from it.

System: NIH3T3
Assay: Cytotoxic Profiling of Annotated Libraries Using Quantitative High-Throughput Screening (AID 1296008); note: nearly all actives have a fitted effect of over 60% in size
Conditions: Five cell lines viability, CellTiter-Glo ATP luminescence, 48-72 h; max response: hits give low values
How it was run: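 Cells exposed to compounds for 48 or 72 hr at 37 degrees Celsius. Viability read as ATP-coupled luminescence with CellTiter-Glo after 10 min at room temperature.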
% is set by controls: 0 for no effect and ±100 for the full control effect.

Row | SMILES | outcome | max response
1 | C=C1C[C@@]23CC[C@@H]4[C@](C)(C(=O)O)CCC[C@@]4(C)C2=CC[C@H]1C3 | inactive | 
2 | CC1OC(OC2C(O)C(C(=O)O)OC(OC3CCC4(C)C(CCC5(C)C4C=CC4=C6CC(C)(C)CC(O)C6(C)CCC45C)C3(C)C)C2OC2OCC(O)C(O)C2O)C(O)C(O)C1O (centres undefined) | inactive | 
3 | CC1OC(O[C@H]2[C@@H](O)C[C@@]3(C)C([C@H](O)C[C@]4(C)C3CC=C3C5CC(C)(C)CC[C@]5(C(=O)OC5OC(CO)C(O)C(O)C5OC5OCC(OC6OCC(OC7OCC(O)C(O)C7O)C(O)C6O)C(OC6OCC(O)(CO)C6O)C5O)CC[C@]34C)[C@]2(C)CO)C(O)C(O)C1O (some centres undefined) | inactive | 
4 | CC(=O)O[C@H]1[C@H](C)[C@@H](O)[C@H]2[C@@H]1C=C(C(=O)O)[C@H]1C[C@@H]3[C@H]([C@H]21)[C@H]1C(=O)O[C@@H]2CC[C@@]3(C)O[C@]1(O)[C@@H]2C | inactive | 
5 | C[C@@H]1CC[C@]2(C(=O)O)CC[C@]3(C)C(=CCC4[C@]5(C)C(CC[C@]43C)C(C)(C)[C@@H](O)[C@H](O)[C@@H]5O)C2[C@]1(C)O (some centres undefined) |  | -3.49%
6 | C/C=C1\[C@H](O[C@@H]2O[C@H](CO)[C@@H](O)[C@H](O)[C@H]2O)OC=C(C(=O)OC)[C@H]1CC(=O)OC | inactive | 
7 | C/C=C/C=C/C(CC(=O)O)Nc1ccc(C=O)cc1 (centres undefined) |  | 3.97%
8 | C=C[C@@]1(C)CC(=O)C2[C@](C)(O1)[C@@H](OC(C)=O)[C@@H](O)[C@H]1C(C)(C)CCC[C@]21C (some centres undefined) | inactive | 
9 | CCC(C)/C=C(C)/C=C/C1=CC2=C(Cl)C(=O)C(C)(OC(C)=O)C(=O)C2=CN1C1CCCCN(C(CCC(N)=O)C(=O)O)C1=O (centres undefined) |  | -1.04%
10 | C=C1C(=O)OC2CC(C)=C(C(C)CCCO[C@@H]3O[C@H](CO)[C@@H](O)[C@H](O)[C@H]3O)C(O)C12 (some centres undefined) | inactive | 
11 | CC(C)C1=CCC(C)(O)C(OC2OC(CO)C(O)C(O)C2O)C1 (centres undefined) | inactive | 
12 | C[C@H]1C[C@H]2[C@@H]3CCC4=CC(=O)C=C[C@]4(C)[C@@]3(F)[C@@H](O)C[C@]2(C)[C@@]1(O)C(=O)COP(=O)(O)O | inactive | 
13 | C=C(C(=O)O)[C@@H]1CC=C2CCC[C@H](C)[C@@]2(C)C1 | inactive | 
14 | C=C1CC2[C@]3(C)C(=C(O)C(=O)[C@@]2(C)[C@]2(C(=O)OC)C(=O)C(C)OC(=O)[C@@]12C)C(C)(C)C(=O)CC3O (some centres undefined) |  | 0.571%
15 | COC(=O)[C@@]1(O)C=CC[C@@H]2[C@@]3(C)C[C@@H](c4ccoc4)OC(=O)[C@H]3CC[C@]21C | inactive | 
16 | CC(=O)OC[C@]12[C@H](OC(C)=O)C(=O)[C@@H]3[C@@H](OC(C)=O)[C@@]14O[C@@]3(C)COC(=O)c1cccnc1[C@@H](C)[C@H](C)C(=O)O[C@@H]([C@H](OC(C)=O)[C@@H]2OC(C)=O)[C@]4(C)O |  | -8.22%
17 | CCCCCCc1cccc(NC(=O)[C@H](N)CCP(=O)(O)O)c1 |  | -1.22%
18 | C/C(=C\CCC(C)(O)c1ccc(C)cc1)C(=O)O (centres undefined) |  | 0.595%
19 | CO[C@H]1C=C2C(CC[C@H](O[C@@H]3O[C@H](CO)[C@@H](O)[C@@H](O)[C@H]3O)C2(C)C)[C@]2(C)CC[C@]3(C)C([C@H](C)C(O)C(C=C(C)C)O[C@@H]4O[C@H](CO)[C@@H](O)[C@@H](O)[C@H]4O)CC[C@@]3(C)C12 (some centres undefined) |  | 3.68%
20 | C[C@@H]1O[C@@H](O[C@@H]2[C@@H](O)[C@H](O[C@@H]3[C@@H](O)[C@@H](O)[C@H](O[C@H]4[C@H](OC(=O)[C@]56CCC(C)(C)C[C@H]5C5=CCC7[C@@]8(C)C[C@H](O)[C@H](O[C@@H]9O[C@H](C(=O)O)[C@@H](O)[C@H](O)[C@H]9O)[C@@](C)(CO)C8[C@H](O)C[C@@]7(C)[C@]5(C)CC6)OC[C@H](O)[C@@H]4O)O[C@H]3C)OC[C@H]2O)[C@H](O)[C@H](O)[C@H]1O (some centres undefined) | inactive | 

Row | SMILES | outcome | max response
21 | C/C=C/C=C/C=C/C(=O)O[C@@H]1C=C(CO)C(O)(C(=O)O)[C@@]2(C)CCCC(C)(C)[C@H]12 (some centres undefined) |  | -2.73%
22 | CCOC(=O)c1ccnc(CNCC(=O)N(CC)CCN(C)C)c1 | inactive | 
23 | C/C=C/C=C/C=C/C(=O)O[C@@H]1[C@@H](OC)C2=C(C(=O)N(C(C)C(=O)O)C2)[C@@]2(C)CCCC(C)(C)[C@H]12 (some centres undefined) |  | 0.76%
24 | C[C@H]1CN(C[C@H](Cc2ccccc2)C(=O)NCC(=O)O)CC[C@@]1(C)c1cccc(O)c1 | inactive | 
25 | C=C(C)C(=O)O[C@H]1C[C@@](C)(OC(C)=O)[C@@]2(O)CC[C@@](C)(O)[C@H](OC(C)=O)[C@@]23OC(=O)C(COC)=C13 | inactive | 
26 | CC(=O)NCCCCn1c2c(c3ccccc31)C(=O)NCC2 | inactive | 
27 | CC[C@@H](c1ccc(F)c(F)c1)n1c(C(=O)OC)c(-c2ccno2)[nH]c1=S | inactive | 
28 | CC/C=C/CC1=C(CCCCCCCC(=O)O)CCC1=O |  | -0.116%
29 | C=C[C@H]1[C@H](O[C@@H]2O[C@H](CO)[C@@H](O)[C@H](O)[C@H]2O)OC=C2C(=O)OCC[C@]21O | inactive | 
30 | O=C(NN1CCCCC1)c1nn(-c2ccc(Cl)cc2Cl)c(-c2ccc(C#Cc3ccc(C(F)(F)F)cc3)s2)c1CNS(=O)(=O)N1CCCC1 | inactive | 
31 | NCc1c[nH]c(=S)n1C1CCc2c(F)cc(F)cc2C1 (centres undefined) | inactive | 
32 | O=C(O)Cc1nn(Cc2nc3cc(C(F)(F)F)ccc3s2)c(=O)c2nccnc12 |  | 3.31%
33 | CC(=O)N1CCN(NC(=O)c2ccc(F)cc2)CC1 |  | -3.31%
34 | COc1ccc2cc(OCC3(C(=O)O)CN(C(=O)c4ccc(F)cc4)C3)ccc2c1 | inactive | 
35 | C=C[C@](C)(CC/C=C(\C)C(=O)O)O[C@@H]1OC[C@H](O)[C@H](O)[C@H]1O |  | 2.21%
36 | CC1(C)CC2C3=CCC4C5(C)CCC(OC6OC(C(=O)O)C(O)C(O)C6OC6OC(CO)C(O)C(O)C6OC6OC(CO)C(O)C(O)C6O)C(C)(CO)C5CCC4(C)C3(C)CCC2(C)C(OC2OCC(O)C(OC3OC(CO)C(O)C(O)C3O)C2O)C1O (centres undefined) |  | -17.3%
37 | COc1cc(/C=C/C(=O)OC2[C@H](O)CC(O)(C(=O)O)C[C@H]2O)ccc1O (some centres undefined) |  | -0.19%
38 | CC(C)=CC/C=C(/C)[C@H]1CC[C@]2(C)[C@@H]1[C@H](O)CC1[C@@]3(C)CC[C@H](O)C(C)(C)[C@@H]3[C@@H](O[C@@H]3O[C@H](CO)[C@@H](O)[C@H](O)[C@H]3O[C@@H]3O[C@@H](C)[C@H](O)[C@@H](O)[C@H]3O)C[C@]12C (some centres undefined) | inactive | 
39 | CC1NC(=O)CNC(=O)C(C(C)C)NC(=O)C2CCCN2C(=O)C(C(C)C)NC(=O)C(Cc2c[nH]c3ccccc23)NC1=O (centres undefined) (cyclo(GAWVPV); configuration not given here) | inactive | 
